Results on 29 compounds are retold here after PubChem BioAssay (NCI).

The structures appear in SMILES notation. Several values for one entry are separate records, joined by “and”; a condition that tells them apart may be missing. Equal entries are not always repeated. This is part of a sample that, as a whole, favours compounds with a hit. Of some 83,000 tested, about 20% had one in any assay.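 Each cell line was grown in a 96-well plate and treated with one concentration of compound for 48 hours. Values below 10 were considered active.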 Activity calls are given as the source filed them.

The assay deals with MDA-MB-468 breast. The assay can be described thus: NCI-60 one-dose screen, 48 h (100 = growth as untreated, 0 = no growth, -100 = all killed). The settings on record: 10 µM unless noted.
As for `CC(C)(C)CC(C)(C)c1ccc(O)c(Cc2ccc(Cl)cc2Cl)c1`, the growth was -88.6% (active).

As for `CCCCCCCCCCCCCCCCC(=O)O.CCCCCCCCCCCCCCCCCC(=O)O.CCCCCCCCCCCCCCCCCC(=O)O.CCCCCCCCCCCCCCCCCC(=O)O.CCCCCCCCCCCCCCCCCC(=O)O.CO[CH-]OC12COC1CC(O)C1(C)C(O)C(OC(C)O)C3=C(C)C(OC(=O)C(O)C([NH-])c4ccccc4)CC(O)(C(OC(=O)c4ccccc4)C21)C3(C)C.[Cu+].[Zn].[Zn].[Zn].[Zn].[Zn]` (centres undefined), the growth is -13.3% (active).

On to `CCCCCCCCCCC(=O)CCCCCCCCCC`, for which the growth is 107% (inactive).

As to `CCCCN1C(=O)c2cccc3c(-c4ccc5c(c4)ncn5C4CCCCC4)ccc(c23)C1=O`, the growth is 101% (inactive).

With `O=[N+]([O-])c1cc(S(=O)(=O)c2ccc(F)c([N+](=O)[O-])c2)ccc1F`, the growth was 88.4% (inactive).

Take `COc1ccc2c(c1)Oc1nc(N)c(C#N)c(N)c1C2Sc1ccc(C)cc1` (centres undefined): the growth is -45.8% (active).

With `CC(=O)O[C@H]1[C@H](CC#CC#CC[C@@H]2C[C@]3(C)[C@H]4CC=C5[C@H]6[C@@H](C)[C@H](C)CC[C@]6(C(=O)NCCN(CCN)CCN)CC[C@@]5(C)[C@]4(C)CC[C@H]3C(C)(C)[C@H]2OC(C)=O)C[C@]2(C)[C@H]3CC=C4[C@H]5[C@@H](C)[C@H](C)CC[C@]5(C(=O)NCCN(CCN)CCN)CC[C@@]4(C)[C@]3(C)CC[C@H]2C1(C)C`, the growth was 1.36% (active).

For `COc1ccc(C2=NN(C(=O)c3cc(OC)c(OC)c(OC)c3)C(c3ccc(Cl)cc3)C2)cc1OC` (centres undefined), the growth is 9.76% (active).

Turning to `CC(=O)Oc1csc(N(C(C)=O)c2cccc(C(F)(F)F)c2)n1`, the growth was 92.1% (inactive).

Take `C=C(c1ccc(OC)c(/C=C/C(=O)c2cc(OC)c(OC)c(OC)c2)c1)c1cc(OC)c(OC)c(OC)c1`: the growth was -8.58% (active).

As to `Cc1nc(C)c(C(=O)O)cc1C(=O)O`, the growth was 109% (inactive).

Take `CCOC(=O)C1=C(C)N2C(=NC3=C(CCCC/C3=C\c3cc(OC)c(OC)c(OC)c3)C2c2cc(OC)c(OC)c(OC)c2)S1` (centres undefined): the growth was 25.2% (inactive).

Turning to `Nc1ncnc2c1N=C(c1ccc(Br)cc1)CC(c1cccc(Nc3ccnc4cc(C(F)(F)F)ccc34)c1)N2` (centres undefined), the growth was 60.7% (inactive).

Take `O=C1NC(=O)/C(=C\c2ccco2)S1`: the growth is 108% (inactive).

On to `CN=c1ccc2nc3ccc(N)cc3sc-2c1`, for which the growth was -5.28% (active).

Consider `COc1cc(/C=C/c2cc(/C=C/c3ccc(O)c(OC)c3)[nH]c(=O)n2)ccc1O`, for which the growth is 6.34% (active).

Turning to `CN1C(=O)N(C)C2(c3ccccc3)n3c(s/c(=C\c4ccccc4)c3=O)=NNC12c1ccccc1` (centres undefined), the growth was 80.8% (inactive).

As for `O[C@H](c1cc(C(F)(F)F)nc2c(C(F)(F)F)cccc12)[C@@H]1CCCCN1`, the growth is 27.3% (inactive) and -6.87% (active).

As to `Cc1ccc(N)cc1CN1C(=O)c2ccccc2C1=O`, the growth is 107% (inactive).

Take `C[C@]12CC[C@@H]3c4ccc(O)cc4CC[C@H]3[C@@H]1CC[C@@H]2NS(=O)(=O)c1cccc(Br)c1`: the growth was 53.8% (inactive).

Take `O=C(Nc1cccc(Cn2c(=O)[nH]c3ccc(Oc4ncccn4)cc3c2=O)c1)c1cc(Cl)cc(Cl)c1`: the growth was 50.5% (inactive).

`Cc1nn(-c2ccccc2)c2c1N=c1s/c(=C\c3ccc(C(F)(F)F)cc3)c(=O)n1CN2`: the growth was 44.1% (inactive).

For `c1ccc(C2=Nc3ccccc3SC2)cc1`, the growth is 122% (inactive).

Consider `O=C(CSc1nnc(-c2ccccc2)o1)Nc1ccc(C(=O)/C=C/c2ccccc2)cc1`, for which the growth is 58.3% (inactive).

Regarding `Nc1nc(I)c2ncn(C3OC(CO)C(O)C3O)c2n1` (centres undefined), the growth is 115% (inactive).

In the case of `COC[C@]12CC[C@@H](C)[C@H](C)[C@H]1C1=CC[C@@H]3[C@@]4(C)CCCNC(C)(C)[C@@H]4CC[C@@]3(C)[C@]1(C)CC2`, the growth was -6.6% (active).

For `O=C(Nc1cccc(NC(=O)C2CCCCC2)c1)c1ccccn1`, the growth is 116% (inactive).

As to `N#CCc1cccc2ccccc12`, the growth is 112% (inactive).

Regarding `CCOC(=O)c1c2c(n3cccc(F)c13)C(=O)c1ncccc1C2=O`, the growth was 39.6% (inactive).
